Assay results reported in PubChem BioAssay (NCATS).
Where “and” joins values, the source holds several entries; their conditions need not be identical. Equal values may be shown once. Results filed as inconclusive are left out. Where a call stands in place of a potency, no number is given. Some compounds were tested as several samples or in several runs, with calls that do not always agree. Calls of active or inactive are those of the source. The call rests on the fitted dose curve; in most records, active means well fitted curve in the direction sought with a large enough effect; inconclusive means small, poorly fitted or top-dose-only effect, or another doubt; inactive means no such curve, though single readings can be large; an effect the other way counts as inactive or inconclusive.

Key:
[1] = Viability qHTS for spleen associated tyrosine kinase inhibitor (SYKi) naive MV4-11 cells (AID 1963823); further: nearly all actives have a fitted effect of over 40% in size
Procedure, shortened: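 Viability of MV4-11 AML cells lacking prior SYK inhibitor exposure is scored by CellTiter-Glo luminescence following 72 hr compound incubation at 37 C, 5% CO2, seeded at 500 cells per well.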

[2] = Viability qHTS for spleen associated tyrosine kinase inhibitor (SYKi) drug resistant MV4-11 cells (AID 1963824); further: nearly all actives have a fitted effect of over 35% in size
Procedure, shortened: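 SYK-inhibitor-resistant MV4-11 AML cells were seeded at 500 per well onto compound and cultured 72 hours (37 °C, 5% CO2). CellTiter-Glo was then added, and after 10 min at room temperature, luminescence gave viability.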

[3] = Quantitative highthroughput screen to assess conditional lethalithy of NOMO1 cells grown in RPMI1640 with untreated serum (RPMI+s) (AID 1963876); further: nearly all actives have a fitted effect of over 35% in size
Procedure, shortened: (§1)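 Each medium arm—HPLM with 10% dialyzed FBS, or RPMI1640 with 5 mM glucose and 10% untreated or dialyzed FBS—was screened against an 11-point, 3-fold compound titration for 48 h at 37 °C, with CellTiter-Glo luminescence as endpoint.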

[4] = Quantitative highthroughput screen to assess conditional lethalithy of NOMO1 cells grown in RPMI1640 with dialyzed fetal bovine serum (RPMI+ds) (AID 1963877); further: nearly all actives have a fitted effect of over 30% in size; on Viability: series mostly up to about 46 µM
Procedure, shortened: as §1

[5] = Quantitative highthroughput screen to assess conditional lethalithy of NOMO1 cells grown in Human Plasma-Like Medium with dialyzed fetal bovine serum (HPLM+ds) (AID 1963878); further: nearly all actives have a fitted effect of over 35% in size
Procedure, shortened: as §1

[6] = Cellular viability qHTS for adrenocortical cancer (ACC) cell line NCI-H295R (AID 1963990); further: nearly all actives have a fitted effect of over 60% in size
Procedure, shortened: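 Viability of NCI-H295R after 48 h of treatment (final up to 46 uM) measured through cellular ATP luminescence.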

[7] = Quantitative highthroughput screen to assess conditional lethalithy of P12 Ichikawa cells grown in Human Plasma-Like Medium with dialyzed fetal bovine serum (HPLM+ds) (AID 1963879); conditions: Potency: viability; further: nearly all actives have a fitted effect of over 35% in size; on Viability: series mostly up to about 46 µM
Procedure, shortened: as §1

[8] = Quantitative highthroughput screen to assess conditional lethalithy of P12 Ichikawa cells grown in RPMI1640 with dialyzed fetal bovine serum (RPMI+ds) (AID 1963880); conditions: Potency: P12-Ichikawa viability; further: nearly all actives have a fitted effect of over 35% in size
Procedure, shortened: as §1

[9] = Quantitative highthroughput screen to assess conditional lethalithy of P12 Ichikawa cells grown in RPMI1640 with untreated serum (RPMI+s) (AID 1963881); conditions: Potency: viability; further: nearly all actives have a fitted effect of over 35% in size; on Viability: series mostly up to about 46 µM
Procedure, shortened: as §1

[10] = Quantitative highthroughput screen to assess conditional lethalithy of SEM cells grown in Human Plasma-Like Medium with dialyzed fetal bovine serum (HPLM+ds) (AID 1963882); further: nearly all actives have a fitted effect of over 35% in size; on Viability: series mostly up to about 46 µM
Procedure, shortened: as §1

[11] = Quantitative highthroughput screen to assess conditional lethalithy of SEM cells grown in RPMI1640 with unreated serum (RPMI+s) (AID 1963883); further: nearly all actives have a fitted effect of over 35% in size
Procedure, shortened: as §1

[12] = Quantitative highthroughput screen to assess conditional lethalithy of SEM cells grown in RPMI1640 with dialyzed fetal bovine serum (RPMI+ds) (AID 1963884); further: nearly all actives have a fitted effect of over 35% in size; on Viability: series mostly up to about 46 µM
Procedure, shortened: as §1

[13] = Cellular viability qHTS for adrenocortical cancer (ACC) cell line SW-13 (AID 1963989); conditions: SW-13 ACC cells viability, CellTiter-Glo, 48 h; activity (max response): stronger effect = lower value; further: nearly all actives have a fitted effect of over 65% in size;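 on activity (max response): cells grown in serum-free medium with ITS supplement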
Procedure, shortened: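 Here, serum-free SW-13 cultures were dosed up to 46 uM. Following 48 h, ATP-dependent luminescence (CellTiter-Glo) reported viable cells, and logistic modeling produced IC50 values.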
Potency means the concentration at half of the fitted maximal effect.

Row | Compound | Potency [1] | Potency [2] | Potency [3] | Potency [4] | Potency [5] | Potency [6] | Potency [7] | Potency [8] | Potency [9] | Potency [10] | Potency [11] | Potency [12] | activity (max response) [13] | Potency [13]
1 | CCCCOc1ccc(CC(=O)NO)cc1 | inactive and 14.8 µM (active) | inactive and 18.6 µM (active) | inactive | inactive | inactive | inactive | – | – | – | – | – | – | – | –
2 | CN1C(C(=O)Nc2ccccn2)=C(O)c2sc(Cl)cc2S1(=O)=O | inactive | 16.6 µM (active) | inactive | inactive | – | inactive | inactive | inactive | inactive | inactive | inactive | inactive | -21.7% (inactive) | –
3 | OC(CCN1CCCCC1)(c1ccccc1)C1CC2C=CC1C2 (configuration not stated) | inactive | inactive and 16.6 µM (active) | inactive | inactive | – | inactive | inactive | inactive | inactive | inactive | inactive | inactive | -4.13% (inactive) and -26% (inactive) | –
4 | O=C(O)CCNC(=O)c1ccc(N=Nc2ccc(O)c(C(=O)O)c2)cc1 | inactive | inactive | inactive | inactive | – | inactive | inactive | inactive | inactive | inactive | inactive | inactive | 4.01% (inactive) and 3.9% (inactive) | –
5 | OCc1ccc(-c2ccc(-c3ccc(CO)s3)o2)s1 | 1.18 µM (active) | 0.833 µM (active) | inactive | inactive | inactive | 28.2 µM (active) | – | – | inactive | inactive | inactive | inactive | -9.77% (inactive) | –
6 | Cc1ccc(F)c(NC(=O)Nc2ccc(-c3cccc4[nH]nc(N)c34)cc2)c1 | 0.0166 µM (active) | 0.0231 µM (active) | inactive | inactive | inactive | 15.8 µM (active) | – | inactive | inactive | – | 10.5 µM (active) | 5.9 µM (active) | – | 22.4 µM (active)
7 | Cc1[nH]nc2ccc(-c3cncc(OC[C@@H](N)Cc4ccccc4)c3)cc12 | 82 nM (active) and 132 nM (active) | 0.116 µM (active) | 2.96 µM (active) | 2.35 µM (active) | – | – | 4.18 µM (active) | 3.32 µM (active) | 2.96 µM (active) | 1.18 µM (active) | 2.09 µM (active) | 2.35 µM (active) | – | 0.562 µM (active)
8 | CNC(=O)c1ccc2c(C(=Nc3cccc(CN(C)C)c3)c3ccccc3)c(O)[nH]c2c1 | 2.95 µM (active) | 5.8 µM (active) and 3.72 µM (active) | 20.9 µM (active) | 18.7 µM (active) | 16.6 µM (active) | 22.4 µM (active) | – | – | – | 1.87 µM (active) | 0.935 µM (active) | 1.32 µM (active) | – | –
9 | Cc1cc2c(s1)Nc1ccccc1N=C2N1CCN(C)CC1 | 20.6 µM (active) | 23.1 µM (active) | inactive | inactive | – | inactive | inactive | inactive | inactive | inactive | inactive | inactive | -7.86% (inactive) | –
10 | CNC(=O)[C@H](Cc1ccccc1)NC(=O)[C@H](CC(C)C)[C@H](CSc1cccs1)C(=O)NO | 5.25 µM (active) | 2.95 µM (active) | inactive | inactive | inactive | inactive | – | 11.8 µM (active) | 9.35 µM (active) | 16.6 µM (active) | – | 14.8 µM (active) | -14.2% (inactive) | –
11 | COc1c2occc2cc2ccc(=O)oc12 | inactive | inactive | inactive | inactive | inactive | inactive | – | 7.43 µM (active) | – | inactive | inactive | inactive | 8.25% (inactive) and 3.48% (inactive) | –
12 | CC(C)c1cc(-c2n[nH]c(=O)n2-c2ccc3c(ccn3C)c2)c(O)cc1O | 9.2 nM (active) and 9.3 nM (active) | 11.6 nM (active) and 16.6 nM (active) | 0.118 µM (active) | 0.0935 µM (active) | 0.105 µM (active) | 0.0126 µM (active) | – | – | – | 0.0743 µM (active) | 0.059 µM (active) | – | – | 0.282 µM (active)
13 | OC[C@H](Cc1ccccc1)Nc1nc(Oc2ccc3c(c2)CCC3)nc2c1ncn2Cc1ccc(-c2ccccc2)cc1 | 13.2 µM (active) | 10.5 µM (active) | inactive | inactive | inactive | – | – | – | inactive | – | inactive | inactive | – | –
14 | CCCCS(=N)(=O)CCC(N)C(=O)O (configuration not stated) | 24.1 µM (active) | 17.1 µM (active) | inactive | inactive | 16.6 µM (active) | inactive | – | – | – | – | – | inactive | 9.43% (inactive) | –
15 | O=C(O)C1=CC(O)C(O)[C@H](O)C1 (some centres not stated) | inactive | inactive | inactive | inactive | inactive | – | – | – | – | inactive | inactive | inactive | -8.83% (inactive) | –
